Our source for the growth values is PubChem BioAssay (NCI).

The panel holds about 83,000 compounds, 20% with a hit somewhere; the sample as a whole holds those more often.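 Percent growth is the endpoint: 0 to 100 indicates growth inhibition (40 means 60% inhibition), 0 means no net growth, and negative values indicate cell death.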 Unmarked numbers belong to inactive results. Calls of active or inactive are those of the source. The calls were made as follows: active = growth percent below 10; inactive = the rest.

This assay has as its system HL-60(TB) leukemia. The assay can be described thus: NCI-60 one-dose screen, 48 h (100 = growth as untreated, 0 = no growth, -100 = all killed). To be noted: 10 µM unless noted.
On to `CCCCCCCC/C=C\CCCCCCCC(=O)Oc1cccc2cccnc12`, for which the growth is 83.9%.

On to `CCOC(=O)c1cnn(CC(C)O)c1NC(=O)NCc1ccccc1C(F)(F)F` (stereo not given), for which the growth was 58%.

Turning to `Nc1nc2c(c(=O)[nH]1)C1(C(=O)Nc3ccccc31)c1c(nc(N)[nH]c1=O)N2`, the growth was 108%.

As to `CCOC(=O)c1c(NC(=O)c2ccccc2)sc2c(O)c(CN(CC)CC)ccc12`, the growth was 0.395% (active).

For `COc1cc(Nc2ccnc(NCCNc3ccnc4cc(Cl)ccc34)n2)cc(OC)c1`, the growth is 11.9%.

For `C=C[C@]1(C)C=C2C(=O)[C@@]3(O)OC[C@@]4(CCCC(C)(C)C43O)C2(O)C(O)C1` (stereo not given in full), the growth is -73.9% (active).

`c1ccc2cc3c(Nc4ccc(N5CCOCC5)cc4)ccnc3cc2c1`: the growth was 99.1%.

For the compound `Nc1ccc(-c2ccncc2)cc1NC(=O)N1CCCC1`, the growth is 120%.

For the compound `Cn1cc(-c2csc(-c3cn(C(=O)OC(C)(C)C)c4ccccc34)n2)c2cccnc21`, the growth was 65.8%.

`O=C(C1CCCCC1)[C@@H]1[C@]2(C(=O)NC3CCCCC32)[C@@H]2CCCN2[C@@]12C(=O)NC1CCC(Cl)CC12` (stereo not given in full): the growth is -65.9% [100 µM] (active).

Take `CC(=O)Nc1ccc(C(=O)CCl)cc1`: the growth is -19.4% (active).

On to `[O-][n+]1ccccc1CCN(O)CCc1cccc[n+]1[O-]`, for which the growth is 74.2%.

Take `CCN(CC)c1nc(SCC(=O)Nc2nc3ccc(C)cc3s2)nc(-c2ccccc2)c1C#N`: the growth was 96.5%.

For `N#CC(C#N)N=Nc1cc(Cl)ccc1Cl`, the growth was 85.2%.

As to `CCCCCCN1CSC(=S)N(CCCCCC)C1`, the growth was 112%.

`COc1cc(/C=N/NC(=S)NNC(=S)NC2CCCCC2)cc(OC)c1OC`: the growth was 104%.

`CNS(=O)(=O)Nc1nccc(Cc2c(C)c3ccc(Oc4ncccn4)cc3oc2=O)c1F`: the growth was 27.9%.

For the compound `O=C(c1ccc(F)c(Cl)c1)N1c2ccccc2Sc2ccccc21`, the growth is 30.8%.

Consider `O=C1CCC(N2C(=O)c3cccc(NCCCCCCOc4ccc(Nc5nccc(Nc6ccccc6)n5)cc4)c3C2=O)C(=O)N1` (stereo not given), for which the growth is 87.2%.

With `Cn1cc(-c2nonc2-c2cn(C)c3ccc(F)cc23)c2ccccc21`, the growth was -24.3% (active).

On to `COc1cc2ncnc(Nc3ccc(C(=O)/C=C/c4ccc(C(F)(F)F)cc4F)cc3)c2cc1OC`, for which the growth is 85.9%.

In the case of `O=C(/C(=C/c1ccccc1)CN1CCCCC1)c1ccccc1`, the growth was -16.4% (active).

For the compound `COC(=O)C1(NC(=O)CNC(=O)OCc2ccccc2)CCCC1`, the growth is 90.4%.

Take `Cc1ccc(C2CC(c3cccc(Nc4ccncc4)c3)=NN2c2cc(Cl)cc(Cl)c2)cc1` (stereo not given): the growth is 14.8%.

Turning to `C=C(C)[C@@H]1CC[C@]2(C#N)CC[C@]3(C)[C@H](CC[C@@H]4[C@@]5(C)CCCNC(C)(C)[C@@H]5CC[C@]43C)[C@@H]12`, the growth is 83.9%.

In the case of `CC(=O)n1c(-c2ccc(Cl)c(Cl)c2)cn(-c2ccc(Cl)cc2)c1=O`, the growth is 64.8%.

Consider `COC(=O)c1ccc2c(c1)nc(-c1ccc(Cl)cc1)n2-c1cc(C(C)(C)C)[nH]n1`, for which the growth is 14.9%.

With `CCN1CCN(CC(=O)Nc2nc3ccc(NCc4ccc(Br)cc4)cc3s2)CC1`, the growth is 20.1%.

On to `C#CCn1cnc2cnc(Nc3cccc(NC(=O)C=C)c3)nc21`, for which the growth is 8.32% [6.25 µM] (active).

On to `O=c1n(Cc2ccc3ccccc3c2)ccn1Cc1ccc2ccccc2c1`, for which the growth is 103%.

On to `CN(C)C[C@@H]1CCn2cc(c3ccccc32)C2=C(C(=O)NC2=O)c2cn(c3ccccc23)CCO1`, for which the growth was -23.5% (active).

On to `CCCCCCCC/C=C\CCCCCCCCOc1cccc(CC(=O)NCC[N+]2(C)CCOCC2)c1`, for which the growth was 67.6%.

With `CO[C@H]1NC(=O)N(S(=O)(=O)c2ccc(Cl)cc2)[C@@H]1OC`, the growth was 105%.

Take `C=C1C(=O)O[C@H]2[C@H]1CC/C(COC(=O)CCCc1c[nH]c3ccccc13)=C\CC[C@@]1(C)O[C@@H]21`: the growth is 2.97% (active).

With `C=C1CC[C@@H]2[C@](C)(COC(C)=O)[C@H](OC(C)=O)CC[C@@]2(C)[C@@H]1CC(Nc1ccc(S(=O)(=O)Nc2nccs2)cc1)C1=CCOC1=O` (stereo not given in full), the growth is -20.9% (active).

Regarding `O=C(COc1ccc(/C=C2\Oc3ccccc3C2=O)cc1)Nc1nc2ccccc2s1`, the growth was -68.9% (active).

On to `CCN(CC)c1ccc2nc3ccc(N=Nc4ccc(N(C)C)cc4)cc3[n+](-c3ccccc3)c2c1`, for which the growth was -32.2% (active).

Regarding `COc1ccc(/C=C/C(=O)c2ccc3cc(OC)c(OC)cc3c2)cc1OC`, the growth is 44.7%.

For the compound `C[C@]1(CO)C[C@@H](O)C[C@]2(C)[C@@H]1CC[C@@]13C[C@@H]4[C@@H](C[C@H]12)[C@]4(C)C3`, the growth is 103%.

Turning to `Cc1ccc(NC(=O)c2ccccc2Cl)cc1`, the growth is 86.1%.
